This passage reports growth results from PubChem BioAssay (NCI).

Compounds without any hit were thinned out: in the full panel of roughly 83,000, 20% have a hit.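 Values shown are percent growth following 48 h exposure of cells in 96-well plates to a single concentration of compound; below 10 was considered active.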 Values without a mark were called inactive. Active and inactive are the calls of the source.

Assay in all cases: NCI-60 one-dose screen, 48 h (100 = growth as untreated, 0 = no growth, -100 = all killed)
In one experiment the test system is HCT-15 colon. To be noted: 10 µM unless noted.
For the next experiment, the system named is HT29 colon. The note with it: 10 µM unless noted.
The next experiment deals with SNB-75 CNS. To be noted: 10 µM unless noted.
Another experiment relates to SNB-19 CNS. The note with it: 10 µM unless noted.
The test system of a further experiment is U251 CNS. To be noted: 10 µM unless noted.
The next experiment deals with PC-3 prostate. To be noted: 10 µM unless noted.
The test system of another experiment is SK-MEL-5 melanoma. The note with it: 10 µM unless noted.
The next experiment deals with UACC-62 melanoma. The note with it: 10 µM unless noted.
The subject of another experiment is LOX IMVI melanoma. To be noted: 10 µM unless noted.
A further experiment has as its system SK-MEL-28 melanoma. To be noted: 10 µM unless noted.
The next experiment relates to SK-MEL-2 melanoma. To be noted: 10 µM.
For a further experiment, the system named is EKVX NSCLC. The note with it: 10 µM unless noted.
Another experiment concerns SN12C renal. The note with it: 10 µM unless noted.
The next experiment has as its system UO-31 renal. The note with it: 10 µM unless noted.
Another experiment relates to TK-10 renal. The note with it: 10 µM unless noted.
The subject of the next experiment is ACHN renal. To be noted: 10 µM unless noted.
A further experiment has as its system CAKI-1 renal. To be noted: 10 µM unless noted.
A further experiment concerns CCRF-CEM leukemia. The note with it: 10 µM unless noted.
For a further experiment, the system named is MOLT-4 leukemia. To be noted: 10 µM unless noted.

On to `CC1(/C=N/NC(N)=S)NC(=O)NC1=O` (configuration not stated), for which the growth in the experiment on HCT-15 colon was 104%; with HT29 colon it was 93.3%; in the experiment on SNB-75 CNS, 90.6%; in the experiment with SNB-19 CNS it was 108%; in the experiment on U251 CNS, 94.5%; in the experiment with PC-3 prostate, 93%. Moreover, the growth in the experiment with SK-MEL-5 melanoma was 100%; with UACC-62 melanoma it was 95.6%; with LOX IMVI melanoma, 101%; with SK-MEL-28 melanoma it was 117%; in the experiment with SK-MEL-2 melanoma it was 105%; in the experiment with EKVX NSCLC it was 99.1%. The growth in the experiment on SN12C renal is 95.5%; in the experiment with UO-31 renal it was 96.5%; with TK-10 renal, 96.5%; with ACHN renal it was 108%; with CAKI-1 renal, 96.7%; with CCRF-CEM leukemia it was 100%. In addition, in the experiment with MOLT-4 leukemia, the growth was 82%.

As to `CCCCCCCC(=O)SCC/C=C/[C@@H]1CC(=O)NCc2cccc(n2)C2=N[C@@](C)(CS2)C(=O)N[C@@H](C(C)C)C(=O)N1`, the growth in the experiment on HCT-15 colon is 75.3%; with HT29 colon, -6.83% (active); with SNB-75 CNS it was 24.5%; in the experiment on SNB-19 CNS, 38.6%; in the experiment on U251 CNS it was 13.7%; in the experiment on PC-3 prostate, 26.9%. Moreover, the growth in the experiment on SK-MEL-5 melanoma was 22.2%; with UACC-62 melanoma, 0.721% (active); with LOX IMVI melanoma, -1.52% (active); with SK-MEL-28 melanoma, 37.1%; in the experiment on SK-MEL-2 melanoma it was 18.1%; with EKVX NSCLC, 51.3%. Also, the growth in the experiment with SN12C renal was 55.7%; in the experiment with UO-31 renal, 50.8%; in the experiment on TK-10 renal it was 12%; with ACHN renal, 59.6%; in the experiment on CAKI-1 renal it was 82.3%; in the experiment on CCRF-CEM leukemia, 44.9%. The growth in the experiment with MOLT-4 leukemia was 17.5%.

Take `NS(=O)(=O)c1ccc(CCN2C(=O)/C(=C\c3ccc(Cl)cc3)C=C2c2ccc3ccccc3c2)cc1`: the growth in the experiment on HCT-15 colon is 94.9%; in the experiment with HT29 colon, 87.9%; in the experiment with SNB-75 CNS, 78.1%; with SNB-19 CNS, 92.5%; in the experiment on U251 CNS, 85.5%; with PC-3 prostate, 75.8%. The growth in the experiment on SK-MEL-5 melanoma was 94.8%; with UACC-62 melanoma, 71.8%; in the experiment on LOX IMVI melanoma it was 96.1%; in the experiment with SK-MEL-28 melanoma, 103%; in the experiment with SK-MEL-2 melanoma, 106%; with EKVX NSCLC, 89.4%. The growth was 94% in the experiment with SN12C renal; 78.4% with UO-31 renal; 95.5% with TK-10 renal; 90% with ACHN renal; 82.4% with CAKI-1 renal; 106% with CCRF-CEM leukemia. Further, the growth with MOLT-4 leukemia was 86.3%.

For `COc1ccc2c(CCC(c3ccccc3)c3ccccc3)c3[n+](cc2c1OC)CCc1cc2c(cc1-3)OCO2`, the growth in the experiment on HCT-15 colon is 47.1%; with HT29 colon, 6.26% (active); in the experiment on SNB-75 CNS, 37.1%; with SNB-19 CNS it was 20.6%; with U251 CNS, 10.5%; with PC-3 prostate it was -39.8% (active). The growth is -99.6% (active) with SK-MEL-5 melanoma; -43.5% (active) in the experiment with UACC-62 melanoma; -58.5% (active) with LOX IMVI melanoma; 3.87% (active) in the experiment on SK-MEL-28 melanoma; -15% (active) in the experiment on SK-MEL-2 melanoma; 24.7% in the experiment with EKVX NSCLC. Also, the growth is 0.0445% (active) in the experiment on SN12C renal; 45.6% in the experiment on UO-31 renal; 8.09% (active) with TK-10 renal; 23.4% in the experiment on ACHN renal; 60.2% in the experiment with CAKI-1 renal; 6.45% (active) with CCRF-CEM leukemia. Further, in the experiment with MOLT-4 leukemia, the growth was -10.1% (active).

As to `COc1ccc2c(CCc3ccc(Cl)cc3)c3[n+](cc2c1OC)CCc1cc2c(cc1-3)OCO2`, the growth is 111% with HCT-15 colon; 43.1% in the experiment with HT29 colon; 58% in the experiment on SNB-75 CNS; 28.3% with SNB-19 CNS; 22.4% with U251 CNS; 36.4% in the experiment on PC-3 prostate. For the same molecule, the growth in the experiment on SK-MEL-5 melanoma was 18.2%; in the experiment with UACC-62 melanoma it was 30.1%; in the experiment on LOX IMVI melanoma it was 50.9%; with SK-MEL-28 melanoma it was 27.6%; in the experiment on SK-MEL-2 melanoma, 36.7%; in the experiment on EKVX NSCLC, 69.9%. In addition, the growth in the experiment with SN12C renal was 21.9%; in the experiment on UO-31 renal, 91.4%; in the experiment on TK-10 renal it was 67.9%; in the experiment on ACHN renal it was 94.6%; in the experiment on CAKI-1 renal, 99.2%; with CCRF-CEM leukemia, 64.7%. The growth in the experiment with MOLT-4 leukemia is 72.6%.

As for `COC(=O)[C@]12CC[C@@H](C)[C@H](C)[C@@H]1C1=CC[C@@H]3[C@@]4(C)C(C=O)=C[C@@](C)(COS(C)(=O)=O)C4=CC[C@@]3(C)[C@]1(C)CC2`, the growth with HCT-15 colon is -80.5% (active); in the experiment on HT29 colon, -63.2% (active); in the experiment with SNB-75 CNS it was -25.1% (active); in the experiment with SNB-19 CNS it was -5.33% (active); in the experiment with U251 CNS, -93.6% (active); with PC-3 prostate it was -19.9% (active). Besides, the growth with SK-MEL-5 melanoma is -98.2% (active); in the experiment on UACC-62 melanoma it was -73.4% (active); in the experiment with LOX IMVI melanoma it was -98.7% (active); in the experiment on SK-MEL-28 melanoma it was -72.3% (active); with SK-MEL-2 melanoma, -40.3% (active); in the experiment with EKVX NSCLC it was -39.2% (active). In addition, the growth was -37.8% (active) with SN12C renal; -93.8% (active) in the experiment on UO-31 renal; -54.7% (active) with TK-10 renal; -82.8% (active) in the experiment with ACHN renal; -43.9% (active) in the experiment on CAKI-1 renal; -1.17% (active) in the experiment on CCRF-CEM leukemia. Moreover, the growth in the experiment on MOLT-4 leukemia is 0.901% (active).

With `Nc1c(C(=O)c2ccccc2)sc2nc(-c3cccs3)cc(-c3cccs3)c12`, the growth was 31.2% with HCT-15 colon; 11.2% with HT29 colon; 22.2% in the experiment on SNB-75 CNS; 42.9% in the experiment on SNB-19 CNS; 25.6% with U251 CNS; 33% with PC-3 prostate. Moreover, the growth in the experiment with SK-MEL-5 melanoma is 43.7%; with UACC-62 melanoma it was 28.7%; with LOX IMVI melanoma, 51.5%; with SK-MEL-28 melanoma, 64.9%; with SK-MEL-2 melanoma, 40.9%; in the experiment on EKVX NSCLC, 62.2%. The growth with SN12C renal is 59.5%; in the experiment with UO-31 renal, 60.5%; with TK-10 renal, 81.6%; in the experiment with ACHN renal, 55.7%; in the experiment on CAKI-1 renal, 50.5%; in the experiment with CCRF-CEM leukemia it was 40.1%. The growth in the experiment on MOLT-4 leukemia was 44.8%.

For the molecule `CC(C)[C@@H]1CC[C@]2(CO2)[C@@H]2C(=O)OCC(C(=O)O)=C[C@H]21`, the growth with HCT-15 colon is 0.806% (active); in the experiment on HT29 colon it was -1.49% (active); with SNB-75 CNS, 20.7%; in the experiment on SNB-19 CNS, 1.78% (active); in the experiment on U251 CNS, 1.81% (active); in the experiment with PC-3 prostate, 22.5%. In addition, the growth in the experiment on SK-MEL-5 melanoma is -42.8% (active); in the experiment on UACC-62 melanoma, -67.1% (active); in the experiment with LOX IMVI melanoma it was -31.2% (active); with SK-MEL-28 melanoma, -73.4% (active); in the experiment on SK-MEL-2 melanoma, -65.8% (active); in the experiment with EKVX NSCLC it was 71.5%. Further, the growth with SN12C renal is 2.26% (active); in the experiment with UO-31 renal, 5.96% (active); in the experiment with TK-10 renal, 11.6%; in the experiment with ACHN renal, 3.14% (active); in the experiment with CAKI-1 renal it was 6.64% (active); with CCRF-CEM leukemia, 0.852% (active). Besides, in the experiment on MOLT-4 leukemia, the growth was -17.6% (active).
